Screening results from PubChem BioAssay.
DT40 TDP1 no CPT = qHTS for Inhibitors of human tyrosyl-DNA phosphodiesterase 1 (TDP1): qHTS in cells in absence of CPT | DT40 Tdp1-/- hTDP1 cells, no CPT, ATP luminescence, 48 h | Potency, µM (top dose mostly 46.2 µM), most hits filed as inhibitors | 15% of 420,000 active; note: nearly all actives have a fitted effect of over 55% in size
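Compound effects on proliferation are scored in DT40 Tdp1-/-;hTDP1 cells in the absence of CPT. ATP levels (CellTiter-Glo luminescence) are recorded after a ≥48 hr, 37 °C incubation.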
IL-1B inflam inh = qHTS for Inhibitors of Inflammasome Signaling: IL-1-beta AlphaLISA Primary Screen; THP-1 LPS/ATP IL-1B secretion, AlphaLISA, 16 h; active compounds read low; activity change, % at 57.5 µM; 4.7% of 360,000 active; AID 743279, 2014; in the data active = activity change below about -50%; inconclusive = mostly about -30% to -49%
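Secreted IL-1B measured by AlphaLISA bead assay after 16 h compound exposure of THP-1 cells; compounds (final up to 57.5 uM) added 1 h before LPS (250 ng/mL) and ATP (1.25 mM) stimulation; lower signal means less secretion.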
D3 antag = qHTS of D3 Dopamine Receptor Antagonist: qHTS. 2.5% of 360,000 active. max response, negative = inhibition, %. D3R cells, DiscoveRx beta-arrestin luminescence, antagonist mode; active compounds read low. D(3) dopamine receptor (Homo sapiens), P35462; in the data active = max response below about -50%; inconclusive = no clear call, values can overlap the other calls
Target sequence (P35462 whole entry, looked up): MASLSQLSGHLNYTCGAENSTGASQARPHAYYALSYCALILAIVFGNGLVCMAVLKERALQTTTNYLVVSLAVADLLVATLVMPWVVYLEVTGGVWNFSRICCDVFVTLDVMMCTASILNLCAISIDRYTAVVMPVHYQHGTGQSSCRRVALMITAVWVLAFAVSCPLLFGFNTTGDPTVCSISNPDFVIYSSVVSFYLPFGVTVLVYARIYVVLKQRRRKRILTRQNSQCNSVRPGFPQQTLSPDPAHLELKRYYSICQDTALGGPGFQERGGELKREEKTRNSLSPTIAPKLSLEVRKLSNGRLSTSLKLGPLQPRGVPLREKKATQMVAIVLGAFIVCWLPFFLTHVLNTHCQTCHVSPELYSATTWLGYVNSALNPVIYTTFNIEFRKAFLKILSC
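Cells plated overnight at 1500 cells/well, then exposed to library compounds with dopamine controls for 90 minutes at 37 degrees C. DiscoveRx reagent added for 30–60 minutes at room temperature; luminescence read, quantitative HTS format.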
D3 ag = qHTS of D3 Dopamine Receptor Agonist: qHTS; D(3) dopamine receptor (Homo sapiens), P35462; D3R DiscoveRx beta-arrestin cells, luminescence, 90 min; max activation, %; 0.58% of 410,000 active; AID 652048, 2013; in the data active = max activation above about 30%
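Agonist-mode cell screen: cells plated at 1500/well and incubated overnight at 37 °C, then exposed to library compounds for 90 min at 37 °C. Detection reagent was added for 30–60 min at room temperature, and luminescence was read.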
ClpP mod = qHTS Assay for Activators of ClpP. ATP-dependent Clp protease proteolytic subunit (Bacillus subtilis (strain 168)), P80244. Potency, µM (series often up to 57.5 µM). 1.9% of 340,000 active. purified B. subtilis ClpP, FRET peptide cleavage, 20 min. AID 651965, 2013; active = well fitted falling curve with a large enough effect; inconclusive = small, poorly fitted or top-dose-only effect; inactive = no such curve, though single readings can be large or run the other way; note: the source files actives as falling curves though it sought activators and does not explain the sign; nearly all actives have a fitted effect of over 65% in size
Target sequence (P80244 whole entry, looked up): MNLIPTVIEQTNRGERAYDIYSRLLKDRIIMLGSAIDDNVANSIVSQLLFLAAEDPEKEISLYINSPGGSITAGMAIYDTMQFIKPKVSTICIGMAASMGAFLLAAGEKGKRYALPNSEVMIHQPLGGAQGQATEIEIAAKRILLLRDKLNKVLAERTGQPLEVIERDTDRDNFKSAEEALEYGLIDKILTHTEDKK
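FRET quenching reversal measured ClpP activation: 10 microg/mL B. subtilis ClpP at pH 8 with the FRET-FV decapeptide, read at 430 nm after 320 nm excitation. The 20-min minus 0-min signal was scaled between DMSO/no-enzyme wells and ADEP (5.8 microM final).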
TDP1 cell CPT = qHTS for Inhibitors of human tyrosyl-DNA phosphodiesterase 1 (TDP1): qHTS in cells in presence of CPT; chicken DT40 Tdp1-/-;hTDP1 cells + 20 nM CPT, ATP luminescence, 48 h; Potency, µM (highest dose often 46.2 µM), actives largely listed as inhibitors; 12% of 420,000 active; AID 686979, 2013; note: nearly all actives have a fitted effect of over 55% in size
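Chicken DT40 Tdp1-/- cells stably complemented with human TDP1 were seeded at 400 cells/well in medium containing 20 nM camptothecin, exposed to pin-transferred compounds, and grown at 37 °C for at least 48 hr. Viability was read as ATP luminescence.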
Of the large screens only hits and unclear results are named; the others gave an inactive call. Most compounds without a hit are left out; they make up all but 21% or so of the library. Unless noted, calls come from the whole dose curve; as a rule, active = well fitted inhibition curve with a large enough effect; inconclusive = small, poorly fitted or top-dose-only effect; inactive = flat fitted curve, though single readings scatter.

COc1ccc(OCC(=O)Nc2ccc(N3CCN(C(=O)c4ccccc4C)CC3)cc2)cc1	DT40 TDP1 no CPT inconclusive, TDP1 cell CPT 26µM (no result: ClpP mod)
CCCCN(C(=O)c1cc(=O)[nH]c2ccccc12)c1c(N)n(CCCC)c(=O)[nH]c1=O	none
COc1ccccc1CNS(=O)(=O)c1ccc2c(c1)CC(=O)N2C	DT40 TDP1 no CPT inconclusive
O=C1c2c([N+](=O)[O-])cc([N+](=O)[O-])cc2S(=O)N1Cc1ccccc1 (stereo not drawn)	none (no result: ClpP mod)
COc1ccccc1NCC(=O)N/N=C(\C)c1ccc(Br)s1	none
O=C(/C=C/c1cccc([N+](=O)[O-])c1)N1CCOCC1	none
Cc1ccc(-c2cc3nc(C)cc(N4CCN(C(=O)c5ccoc5)CC4)n3n2)cc1	DT40 TDP1 no CPT 18µM, ClpP mod inconclusive, TDP1 cell CPT inconclusive
COc1ccc(OC)c(-c2cnc(OC(C)(C)C)nc2OC(C)(C)C)c1	DT40 TDP1 no CPT 8.2µM, TDP1 cell CPT 21µM
COC(=O)c1ccccc1NC(=O)CCCn1nc(C)c2sc3ccccc3c2c1=O	DT40 TDP1 no CPT inconclusive (no result: IL-1B inflam inh, D3 antag)
Cc1ccc(C)c(NC(=O)COC(=O)COc2cccc3c2OC(C)(C)C3)c1	none
CCOC(=O)C1CCNC(=O)C1=O (stereo not drawn)	none
COc1cc2c(cc1OC)C(c1ccccc1)N(C(=O)CCl)CC2 (stereo not drawn)	DT40 TDP1 no CPT 2.9µM, IL-1B inflam inh -96, D3 antag -62, TDP1 cell CPT 3.3µM
O=C(NC(c1ccccc1)c1ccc2ccccc2n1)C1CCN(Cc2ccc(Cl)c(Cl)c2)CC1 (stereo not drawn)	DT40 TDP1 no CPT 15µM, IL-1B inflam inh inconclusive, D3 antag -124, TDP1 cell CPT inconclusive
C=CCn1c(COc2ccc(Cl)cc2)nnc1SCC(=O)c1c(N)n(C)c(=O)n(C)c1=O	none (no result: ClpP mod)
Cn1cnc([N+](=O)[O-])c1S(=O)(=O)c1ccc(Cl)cc1	DT40 TDP1 no CPT 2.9µM, IL-1B inflam inh -138, D3 antag -68, TDP1 cell CPT 1.2µM (no result: ClpP mod)
CN1CCN(C(=O)C23CCC(C)(c4nc5ccccc5nc42)C3(C)C)CC1 (stereo not drawn)	D3 antag -50.7
CCC(c1nnnn1-c1ccc2c(c1)OCCO2)N1CCN(C/C=C/c2ccccc2)CC1 (stereo not drawn)	DT40 TDP1 no CPT 13µM, D3 ag 66, TDP1 cell CPT inconclusive
CCCc1n(CC(O)COCC2CC=CCC2)c2ccccc2[n+]1C (stereo not drawn)	DT40 TDP1 no CPT 10µM, TDP1 cell CPT 8.2µM
CN(C)c1ccc(/C=C(\NC(=O)c2ccccc2)C(=O)NCCN2CCOCC2)cc1	none (no result: ClpP mod)
O=C(O)/C=C/C(=O)NCc1csc2ccccc12	none
COc1ccc(C(=O)N/C(=C\c2cn(S(=O)(=O)N(C)C)c3ccccc23)C(=O)NCCCN2CCOCC2)cc1	none
CN(C)c1ccc(/C=N/NC(=O)c2ccccc2Cl)cc1	DT40 TDP1 no CPT 7.3µM, IL-1B inflam inh inconclusive, TDP1 cell CPT 5.8µM (no result: ClpP mod)
CC(=O)c1cccc(S(=O)(=O)N2CCCC(c3nc(-c4ccc(C)o4)no3)C2)c1 (stereo not drawn)	DT40 TDP1 no CPT inconclusive, TDP1 cell CPT 18µM
O=C(O)c1ccc2c(=O)n3c(nc2c1)/C(=C/c1ccc(C(F)(F)F)cc1)CC3	none
Cc1ccc(C(O)Cn2nc(C)cc2C)cc1 (stereo not drawn)	DT40 TDP1 no CPT inconclusive, TDP1 cell CPT inconclusive
Cc1c(NC(=O)c2ccc(CN3CCc4ccccc4C3)cc2)c(=O)n(-c2ccccc2)n1C	D3 antag -79.0
O=C(NCCc1ccc(C(F)(F)F)cc1)c1ccc(Cl)nc1	none
N#Cc1c(/N=C/c2ccccc2)oc(-c2ccccc2)c1-c1ccccc1	DT40 TDP1 no CPT inconclusive, ClpP mod 35µM, TDP1 cell CPT inconclusive
CC1CCN(C(=O)c2cc(-c3ccccc3O)on2)CC1	none
COCCCn1c(=O)/c(=C\c2ccccc2OC(C)C)s/c1=C(/C#N)C(=O)Nc1ccc(C(=O)O)cc1	DT40 TDP1 no CPT 14.6µM, TDP1 cell CPT inconclusive (no result: ClpP mod)
O=C(CN1C(=O)COc2ccccc21)NCCCN1CCN(c2ccccc2F)CC1	D3 antag -91
COC(=O)[C@H]1C[C@@]2(O)CN(S(=O)(=O)c3ccc(C)cc3)C[C@@]2(OC(=O)Nc2cccs2)C[C@H]1C(=O)OC	DT40 TDP1 no CPT inconclusive, IL-1B inflam inh inconclusive, TDP1 cell CPT inconclusive
OCCCNc1ncnc2[nH]ncc12	none (no result: ClpP mod)
Cc1ccc2cc(C#N)c(N3CCCN(C(=O)C4CCCO4)CC3)nc2c1C (stereo not drawn)	DT40 TDP1 no CPT inconclusive, IL-1B inflam inh inconclusive, ClpP mod inconclusive, TDP1 cell CPT inconclusive
O=[N+]([O-])c1ccc(Cl)c(CN2CCN(c3ncccn3)CC2)c1	none
Cn1c(CN2CCCC2)nc2cc(NS(=O)(=O)c3ccccc3)ccc21	D3 antag -79.7
Cc1cccc(CNC(=O)c2cnn(-c3nccc(-c4cccs4)n3)c2C2CC2)n1	none (no result: IL-1B inflam inh, D3 antag, D3 ag, ClpP mod)
O=C(C1CC1)N1CCc2cc(S(=O)(=O)NCC3COc4ccccc4O3)ccc21 (stereo not drawn)	DT40 TDP1 no CPT 14.6µM, TDP1 cell CPT inconclusive
CCCc1ccc(NS(=O)(=O)c2c(C)oc(C)c2C(=O)OC)cc1	DT40 TDP1 no CPT 20.6µM, TDP1 cell CPT inconclusive
